ROMK primary – ROMK potassium channel modulators, primary screen, cell-based, thallium flux, MLSMR library. ATP-sensitive inward rectifier potassium channel 1 (Homo sapiens), P48048. Tet-inducible ROMK, thallium flux fluorescence; actives lie on both sides. B-score at 10 µM. hit rate 2% among 130,000. AID 1918, 2009;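 active means signal ratio slope over the read window, or its plate-corrected B-score, at least 3 SD from the plate mean, either direction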;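 further: B-score of the F/F0 ratio slope over 7 to 12 s after thallium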
Target sequence (P48048 whole entry, looked up): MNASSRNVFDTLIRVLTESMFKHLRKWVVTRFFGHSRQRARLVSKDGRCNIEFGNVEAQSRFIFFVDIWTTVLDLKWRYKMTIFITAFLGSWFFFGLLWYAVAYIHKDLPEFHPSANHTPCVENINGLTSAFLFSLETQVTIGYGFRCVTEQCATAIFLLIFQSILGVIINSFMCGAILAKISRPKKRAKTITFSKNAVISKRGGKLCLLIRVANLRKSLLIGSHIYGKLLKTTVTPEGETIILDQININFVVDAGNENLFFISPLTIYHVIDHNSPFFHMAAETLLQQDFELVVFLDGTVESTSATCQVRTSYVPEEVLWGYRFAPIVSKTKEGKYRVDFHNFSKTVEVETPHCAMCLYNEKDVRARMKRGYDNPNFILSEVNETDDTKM
Cl transport mod – KCC2 cotransporter modulators, thallium flux, primary screen, cell-based, HEK293 KCC2, FluoZin-2 fluorescence, MLSMR; Solute carrier family 12 member 5 (Homo sapiens), Q9H2X9; KCC2 cells, thallium flux FluoZin-2 fluorescence; B-score of Tl+ flux slope (higher = more flux/activation; lower = inhibition) at 10 µM; hit rate 2.2% among 190,000; AID 1456, 2008;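 active means thallium flux slope and its plate-corrected score both differing from the plate sample mean at a set confidence after two filtering rounds, in either direction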;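 further: slope of fluorescence scaled to starting intensity during 10 to 20 s after thallium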
Insulin prom up – insulin promoter activators in MIN6 cells, imaging, high-content screening, mouse beta cells; z-score at 5 µM; MIN6 insulin promoter-GFP reporter; active compounds read high; hit rate 0.3% among 190,000; AID 1625, 2009;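 active means z-score above 3 at 5 µM with at least 500 cells counted in the well; inconclusive means wells under 500 cells, flagged as cytotoxic or low count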
Lmaj promast – Leishmania major promastigote growth inhibition, primary screen; Leishmania major promastigotes, resazurin fluorescence viability; inhibition, % at 10 µM; hit rate 9% among 200,000; in the data active means inhibition above about 50%;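 further: promastigotes grown with compound for 44 hours at 28 °C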
INS promoter inh – inhibitors of insulin promoter-driven GFP, primary screen, imaging, TRM-6 cells (human fetal islet line), eGFP reporter, cell count. reporter expression induced with tamoxifen. inhibition, % at 2 µM. hit rate 0.9% among 130,000;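 active means inhibition above the mean plus 3 SD, with well images judged a real hit on visual review, cut at about 60% in these data, passing the limit was not always enough; inconclusive means inhibition over the cutoff but images rejected on review; inactive means inhibition not above the cutoff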
WT yeast gro inh – growth inhibition of WT strain, primary screen, mitochondrial fusion inhibitor project, WT and mutant strains, chemical genetic; mitochondrial fusion phenotypic screen; inhibition, % at 10 µM; AID 1362, 2008; hit rate 2.1% among 190,000; in the data active means inhibition above about 58%; tested in S. cerevisiae
KCC2 secondary – KCC2 modulators in sodium-free buffer, confirmation, cell-based, HEK293 KCC2, thallium flux, secondary assay; hit rate 15% among 3,700; FluoZin2 fluorescence; active compounds read high; shares compounds with Cl transport mod; normalised thallium flux (F/F0 slope) at 10 µM;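 active means thallium flux slope above the same plate's solvent-only control mean plus 3 SD; inconclusive means the two replicate wells disagree; inactive means no significant difference from solvent-only control wells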
KCC2 bumet counter – thallium flux persisting under bumetanide in KCC2 cells, confirmation, counter-screen for KCC2 modulator project, cell-based, HEK293 KCC2, FluoZin2, secondary assay 3; shares compounds with Cl transport mod; HEK293-KCC2 + bumetanide/ouabain; active compounds read high; normalized thallium flux at 10 µM; hit rate 49% among 3,700; AID 1714, 2009;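 active means thallium entry rate above the same plate's blocked-transporter control wells by more than 3 SD; inconclusive means the two repeat wells disagree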;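 further: raw slope of fluorescence over initial fluorescence between 10 and 20 s after thallium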
KCC2 sec2 – KCC2 modulators without ouabain present, confirmation, cell-based, HEK293 KCC2, thallium flux, FluoZin2, secondary assay 2; shares compounds with Cl transport mod; thallium flux FluoZin2 fluorescence; actives lie on both sides; F/F0 rise rate, 10–20 s post-thallium; normalized thallium flux at 10 µM; hit rate 23% among 3,700; AID 1715, 2009;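 active means thallium flux slope more than 3 SD above or below the plate's solvent-only control mean, mostly below; inconclusive means the two repeat wells disagreed; inactive means no significant shift from solvent-only controls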;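 further: raw slope with 0.1% DMSO as baseline and bumetanide as block control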
HEK counter1 – thallium flux modulation in parental HEK cells, confirmation, counter-screen for KCC2 modulator project, cell-based, counterscreen 1; shares compounds with Cl transport mod; HEK293 parental cells, thallium flux FluoZin2, ouabain; baseline-ratio fluorescence slope, 10–20 s after thallium; thallium flux rate (normalised fluorescence) at 10 µM; hit rate 46% among 3,700; AID 1716, 2009;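 active means thallium flux rate significantly above the same plate's solvent-only control wells, beyond their mean plus 3 SD; inconclusive means the two replicate wells gave conflicting results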
KCC2 retest ouab – KCC2 inhibitors and activators, ouabain retest, confirmation, HEK-KCC2 cells. AID 1717, 2009. hit rate 48% among 3,700. HEK293-KCC2, thallium flux FluoZin2 fluorescence; bidirectional: low = inhibitor, high = activator. raw Tl+ flux slope (below DMSO = inhibition, above = activation) at 10 µM. shares compounds with Cl transport mod;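 active means thallium flux slope beyond 3 SD from same-plate DMSO control mean in most replicates, usually higher, sometimes lower; inconclusive means repeat tests gave conflicting results; inactive means no significant difference from controls in most replicates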;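 further: slope of initial-normalized fluorescence between seconds 10 and 20 after thallium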
HEK293 Tl flux2 – native HEK Tl+ uptake effects, second counter-screen – HEK cells, counterscreen 2, counter-screen for KCC2 modulator project, confirmation. thallium flux slope at 10 µM. hit rate 33% among 3,700. AID 1718, 2009. HEK293 parental, thallium flux FluoZin-2 fluorescence slope. shares compounds with Cl transport mod;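 active means thallium flux slope above the same plate's solvent-control mean plus 3 SD in both duplicate wells; inconclusive means duplicate wells that disagreed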;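 further: run without ouabain in cells lacking the KCC2 cotransporter; slope of fluorescence scaled to its starting value between 10 and 20 s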
* hit, by the source's call; ? = inconclusive; · = no result given. An excerpt weighted towards active compounds, which were near 12% of everything screened.

SMILES | ROMK primary | Cl transport mod | Insulin prom up | Lmaj promast | INS promoter inh | WT yeast gro inh | KCC2 secondary | KCC2 bumet counter | KCC2 sec2 | HEK counter1 | KCC2 retest ouab | HEK293 Tl flux2
Cc1cc(NC(=O)CSc2nc3ccccc3c(=O)n2-c2ccccc2)no1 | -0.68 | 0.57 | · | -4 | 38 | 3 | · | · | · | · | · | ·
CC(C)Cc1csc(NC(=O)c2ccc(Cl)cc2)c1C(=O)O | · | 5.2* | -0.33 | 3 | · | 2 | 0.0091 | 0.032* | 0.029 | 0.018* | ? | ?
Cc1occc1-c1nnc(SCC(=O)c2ccc(F)cc2)n1Cc1ccco1 | · | -3* | -0.91 | 13 | 14 | 2 | 0.0058 | ? | 0.023* | 0.0055* | 0.011* | 0.0093
CCCNC(=O)c1ccccc1NC(=O)COc1ccc(OC)cc1 | -0.17 | 6.5* | · | 10 | · | 1 | 0.009 | ? | 0.033 | 0.008 | 0.021 | 0.011
CCN(CC)S(=O)(=O)c1ccc(C(=O)Nc2ccc(OCC(=O)N3CCOCC3)cc2)cc1 | -0.21 | · | 0.38 | -5 | 25 | 0 | · | · | · | · | · | ·
O=C(COc1ccc(C(=S)N2CCOCC2)cc1)N1CCCC1 | · | 5.6 | 1.4 | -1 | -8 | 0 | · | · | · | · | · | ·
CCNC(=S)N/N=C(\C)c1ccc2ccccc2c1OC(F)F | -0.0036 | 7.7* | -0.45 | 33 | · | 73* | 0.012* | 0.062* | 0.037 | 0.022* | 0.046* | 0.015*
Cc1ccc(C(C)C)c(OCc2n[nH]c(=S)o2)c1 | 0.55 | 28* | 0.64 | -7 | -64 | 13 | 0.014 | 0.043* | ? | 0.034* | 0.035* | 0.034*
O=C1CC(O)(C(F)(F)F)Oc2c1ccc1ccccc21 (stereo not given) | · | 46* | -0.87 | 0 | -10 | 9 | 0.0088 | 0.077* | 0.065* | 0.059* | 0.067* | 0.061*
C=CCn1c(COc2ccccc2F)nnc1SCC(=O)Nc1cc2oc3ccccc3c2cc1OC | 1.5 | -0.44 | · | 16 | -6 | -3 | · | · | · | · | · | ·
CCCC(=O)Nc1ccc2oc(-c3ccncc3)nc2c1 | 0.93 | -0.31 | 0.71 | -2 | -26 | -2 | · | · | · | · | · | ·
Cc1sc2nc(C(C)C)nc(SCC(=O)N3CCN(C(=O)c4ccco4)CC3)c2c1C | -0.2 | · | · | 27 | 62 | 20 | 0.0066 | 0.017* | 0.029 | 0.012* | 0.019 | 0.012*
CC(C)(C)c1ccc(COc2ccsc2C(=O)O)cc1 | · | -2.8* | 0.05 | -1 | -23 | 4 | 0.01 | 0.0072 | 0.029 | 0.0075 | 0.019 | ?
O=C(Nc1ccc2c(c1)Cc1ccccc1-2)c1ccco1 | 0.56 | · | -0.77 | -3 | -14 | -10 | ? | 0.05* | 0.032 | 0.023* | 0.028 | 0.013*
O=C(CSc1nnc(-c2ccc3c(c2)OCO3)n1-c1ccccc1)c1ccccc1 | -1 | -2.8 | 0.81 | 5 | · | 13 | · | · | · | · | · | ·
COc1cccc(/C=N/NC(=O)CSc2cccc3cccnc23)c1 | -1.7 | 28* | -0.36 | · | · | · | 0.011 | 0.03* | 0.035 | ? | 0.03* | 0.012
N#C/C(=C(/O)COc1ccc(Cl)cc1)c1nc2ccccc2s1 | 0.044 | -3.7* | -0.24 | -7 | · | 26 | 0.007 | ? | 0.023* | 0.0077 | ? | 0.011
C[N+](C)(C)CCCCCC(=O)/C=N/O | · | 1.5 | -0.04 | -4 | 8 | -3 | · | · | · | · | · | ·
CCN(CCNC(=O)C1CCN(Cc2nc(-c3ccc(Cl)cc3)oc2C)CC1)c1ccccc1 | · | 0.76 | -0.78 | 38 | · | 53 | · | · | · | · | · | ·
CN1C(=O)C(N=Nc2ccccc2C(=O)O)N(C)C1=S (stereo not given) | -0.13 | -4.7* | -0.17 | 2 | · | -13 | 0.0073 | 0.0017* | ? | 0.0054* | 0.015* | 0.0095
O=C(CCC(=O)Nc1ccccc1Cl)NNC(=O)c1ccccc1[N+](=O)[O-] | 0.37 | -0.66 | -0.69 | 8 | · | -8 | · | · | · | · | · | ·
O=C1COc2ccc(C(=O)CSc3nc4ccccc4c(=O)n3-c3ccc(Cl)c(Cl)c3)cc2N1 | -0.5 | 2.5* | · | 4 | -25 | -2 | ? | 0.019* | 0.033 | 0.01* | 0.023 | ?
COC(=O)Cc1ccc(O)c(N)c1 | -0.88 | -0.039 | · | 3 | 6 | -6 | · | · | · | · | · | ·
c1ccc(CCc2nn3c(-c4ccncc4)nnc3s2)cc1 | -0.37 | -2.5 | -0.07 | 4 | 71 | 4 | · | · | · | · | · | ·
COC(=O)c1ccc(NC(=O)CN2CCOCC2)cc1 | 2.1 | -0.16 | 0.46 | -5 | · | 29 | · | · | · | · | · | ·
CCOc1ccccc1C1CC(=O)Nc2cc3c(cc21)OCCO3 (stereo not given) | 1.5 | · | -0.75 | 17 | 21 | -21 | · | · | · | · | · | ·
CCc1[nH]c(=S)c(C#N)c2c1CCCC2 | 0.66 | 16* | -0.02 | -7 | -39 | -4 | 0.0065 | 0.014* | 0.031 | 0.017* | ? | 0.014*
CN(C)S(=O)(=O)c1ccc(C(=O)Nc2ccccc2F)cc1 | 0.67 | · | -0.67 | -3 | -7 | -8 | · | · | · | · | · | ·
Cc1nc(C)c(C(=O)NNS(=O)(=O)c2ccccc2)s1 | -0.0011 | 0.7 | -0.06 | -5 | -63 | -10 | · | · | · | · | · | ·
C/C(=N\NC(=S)NCc1ccccc1)c1ccco1 | 1 | 13* | -0.11 | -1 | -24 | 32 | 0.012 | 0.019* | 0.038 | ? | 0.029* | 0.012
